# Test results reported in the supplement of paper PMC9135407.
# Several values for one entry are separate records, joined by “and”; a condition that tells them apart may be missing. Equal values may be shown once. Where a name gives a salt, the structure may show the parent alone. In all, about 5,800 compounds went through this assay and about 620 (11%) showed activity. The sample as a whole holds a higher share of actives than the screen did. A number with no mark means an inactive call.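 Rule for the calls: active = score above a cut-off or among the top three wells of a plate; in these data no inactive exceeds 0.85.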
# System: primary human hepatic stellate cells (donor 1)
# Experiment: scaled lipid accumulation score (0 = DMSO-like, 1 = nortriptyline-like); higher = stronger HSC inactivation (lipid re-accumulation), active = hit call of the paper
# Conditions: 48 h
# [1] = library stock concentration: 1 mM
# [2] = library stock concentration: 80 uM
# [3] = library stock concentration: 400 uM
# [4] = library stock concentration: 2 mM
# [5] = library stock concentration: 3.33 mM
# [6] = library stock concentration: 10 mM
smiles,measurement,setting,value
CC(C)CC[C@@H](O)[C@@H](C)[C@H]1CC[C@H]2[C@@H]3CC=C4C[C@@H](O)CC[C@]4(C)[C@H]3CC[C@]12C [22(R)-hydroxy Cholesterol],scaled lipid accumulation score,[1],0.045
O=C1C[C@@H]2[C@@H](/C=C/[C@@H](O)COc3cccc(C(F)(F)F)c3)[C@H](O)C[C@@H]2O1 [Fluprostenol Lactone Diol],scaled lipid accumulation score,[1],0.003
CC1=C(C(=O)Nc2cc3cn[nH]c3cc2F)C(c2ccc(C(F)(F)F)cc2)CC(=O)N1 (centres undefined),scaled lipid accumulation score,[2],0.022
same,scaled lipid accumulation score,[3],≤ 0 and ≤ -0.005
same,scaled lipid accumulation score,[4],0.014 and ≤ -0.005
same,scaled lipid accumulation score,[5],≤ 0
same,scaled lipid accumulation score,[6],≤ 0 and 0.096 and 0.308
"C/C=C1\NC(=O)[C@H]2CSSCC/C=C/[C@H](CC(=O)N[C@H](C(C)C)C(=O)N2)OC(=O)[C@H](C(C)C)NC1=O [Romidepsin (FK228, Depsipeptide)]",scaled lipid accumulation score,[5],0.521
same,scaled lipid accumulation score,[6],0.472
C=CC(=O)N1CCc2ccc(-n3c(=O)ccc4cnc5ccc(-c6cnn(C)c6)cc5c43)cc21,scaled lipid accumulation score,[6],1.19 (active)
C=CC(=O)Nc1cc(-n2c(=O)ccc3cnc4ccc(-c5ccc(NS(C)(=O)=O)cc5)cc4c32)ccc1C,scaled lipid accumulation score,[2],≤ -0.001
same,scaled lipid accumulation score,[3],≤ -0.001
same,scaled lipid accumulation score,[4],0.003
same,scaled lipid accumulation score,[6],0.06
C=CC(=O)Nc1cc(-n2c(=O)ccc3cnc4ccc(-c5cn[nH]c5)cc4c32)ccc1C,scaled lipid accumulation score,[2],≤ 0
same,scaled lipid accumulation score,[3],≤ 0
same,scaled lipid accumulation score,[4],0.082
same,scaled lipid accumulation score,[6],0.662
CCCCC(CC)CN=C(N)N=C(N)NCCCCCCNC(N)=NC(N)=NCC(CC)CCCC (centres undefined) [Alexidine hydrochloride],scaled lipid accumulation score,[6],≤ -0.027
CCCCCC1OC(O)CC1SC[C@H](NC(C)=O)C(=O)O (some centres undefined) [4-hydroxy Nonenal Mercapturic Acid],scaled lipid accumulation score,[1],≤ 0
Nc1c(CC(=O)O)cccc1C(=O)c1ccccc1 [Amfenac Sodium Monohydrate],scaled lipid accumulation score,[5],≤ 0
same,scaled lipid accumulation score,[6],0.019
NC1(C(=O)N[C@@H](CCO)c2ccc(Cl)cc2)CCN(c2ncnc3[nH]ccc23)CC1,scaled lipid accumulation score,[2],0.053
same,scaled lipid accumulation score,[3],0.049
same,scaled lipid accumulation score,[4],0.038
same,scaled lipid accumulation score,[5],≤ -0.009
same,scaled lipid accumulation score,[6],≤ 0 and 0.178
NC1(Cc2ccc(Cl)cc2)CCN(c2ncnc3[nH]ccc23)CC1 [listing 1 of 2 here],scaled lipid accumulation score,[6],1.09 (active)
NC1(Cc2ccc(Cl)cc2)CCN(c2ncnc3[nH]ccc23)CC1 [listing 2 of 2 here],scaled lipid accumulation score,[5],0.47
"OCCNCCCOc1cccc(Cl)c1Cl [2,3-DCPE (hydrochloride)]",scaled lipid accumulation score,[1],0.049
O=C(c1cccs1)c1ccc(OCCCO)c(Cl)c1Cl [homo-Tienilic Alcohol],scaled lipid accumulation score,[1],0.02
"Cl.OCCNCCCOc1cccc(Cl)c1Cl [2,3-DCPE hydrochloride]",scaled lipid accumulation score,[6],1.14 (active)
O=Cc1cccc2[nH]ccc12 [4-formyl Indole],scaled lipid accumulation score,[1],≤ 0
CC(C)(C)Cn1c(N)nc2ccc(-c3[nH]c(C(C)(C)C)nc3-c3ccc(F)cc3)nc21 [Ralimetinib],scaled lipid accumulation score,[2],0.033
same,scaled lipid accumulation score,[3],0.086
same,scaled lipid accumulation score,[4],0.076
same,scaled lipid accumulation score,[6],0.481
CC(C)(C)Cn1c(N)nc2ccc(-c3[nH]c(C(C)(C)C)nc3-c3ccc(F)cc3)nc21,scaled lipid accumulation score,[5],0.034
same,scaled lipid accumulation score,[6],0.268
O=C(O)CCC/C=C\C[C@H]1[C@@H](O)CC(=O)[C@@H]1/C=C/[C@@H](O)COc1cccc(C(F)(F)F)c1 [11-keto Fluprostenol],scaled lipid accumulation score,[1],≤ 0
CN(C)C/C=C(/c1ccc(Br)cc1)c1cccnc1.Cl.Cl [Zimelidine dihydrochloride],scaled lipid accumulation score,[6],0.893 (active)
CN(C)C/C=C(/c1ccc(Br)cc1)c1cccnc1 [Zimelidine dihydrochloride monohydrate],scaled lipid accumulation score,,0.454
CCN(CC)C(=O)c1cccnc1,scaled lipid accumulation score,[6],0.073
CN(C)C/C=C(/c1ccc(Br)cc1)c1cccnc1 [Zimelidine dihydrochloride],scaled lipid accumulation score,library stock concentration: 5.1 mM,0.434
same,scaled lipid accumulation score,[6],0.178
CC(=O)OCOC(c1ccc2ccccc2c1)P(=O)(OCOC(C)=O)OCOC(C)=O (centres undefined),scaled lipid accumulation score,library stock concentration: 11 mM,0.031
CC(=O)OCOC(c1cc([N+](=O)[O-])ccc1Oc1ccc(Br)cc1)P(=O)(OCOC(C)=O)OCOC(C)=O (centres undefined),scaled lipid accumulation score,library stock concentration: 8.1 mM,0.887 (active)
CS(=O)(=O)Nc1ccc([N+](=O)[O-])cc1Oc1ccccc1 [Nimesulide],scaled lipid accumulation score,,0.061
same,scaled lipid accumulation score,[1],≤ 0
same,scaled lipid accumulation score,[5],≤ 0
same,scaled lipid accumulation score,library stock concentration: 16.2 mM,0.012
Cn1cc(C(F)(F)F)nc1-c1ccc(OCC(O)CNCCOc2ccc(O)c(C(N)=O)c2)cc1 (centres undefined),scaled lipid accumulation score,[6],0.731
COc1cc2ncnc(Sc3nnc(C)s3)c2cc1OC [listing 1 of 2 here],scaled lipid accumulation score,[5],≤ -0.009
COc1cc2ncnc(Nc3cc(Br)c(O)c(Br)c3)c2cc1OC,scaled lipid accumulation score,[2],≤ 0
same,scaled lipid accumulation score,[3],≤ 0
same,scaled lipid accumulation score,[4],≤ 0
same,scaled lipid accumulation score,[6],0.04
COc1cc2ncnc(Sc3nnc(C)s3)c2cc1OC [listing 2 of 2 here],scaled lipid accumulation score,[6],0.919 (active)
C=CC(=O)Nc1cc(NC(=O)c2ccc(C)c(NC(=O)c3ccno3)c2)cc(C(F)(F)F)c1,scaled lipid accumulation score,[2],≤ 0
same,scaled lipid accumulation score,[3],≤ 0
same,scaled lipid accumulation score,[4],≤ 0
same,scaled lipid accumulation score,[6],0.311
Nc1ccc(-c2cccc3c(=O)cc(N4CCOCC4)oc23)cc1,scaled lipid accumulation score,[6],≤ -0.001
Nc1ncnc2nc(-c3ccc(N4CCOCC4)nc3)cc(-c3cccc(Br)c3)c12 [listing 1 of 2 here],scaled lipid accumulation score,[2],≤ -0.001
same,scaled lipid accumulation score,[3],0.008
same,scaled lipid accumulation score,[4],≤ -0.001
Nc1ncnc2nc(-c3ccc(N4CCOCC4)nc3)cc(-c3cccc(Br)c3)c12 [listing 2 of 2 here],scaled lipid accumulation score,[6],0.982 (active)
Nc1ncnc2nc(-c3ccc(N4CCOCC4)nc3)cc(-c3cccc(Br)c3)c12 [ABT 702 dihydrochloride],scaled lipid accumulation score,[6],0.275
O=C(CCBr)N1CCN(C(=O)CCBr)CC1 [Pipobroman],scaled lipid accumulation score,[6],≤ -0.027
S=C=Nc1cccc(NC(=S)NCCCCNC(=S)Nc2cccc(N=C=S)c2)c1,scaled lipid accumulation score,[5],0.004
same,scaled lipid accumulation score,[6],0.023
CCNC(=O)c1noc(-c2cc(C(C)C)c(O)cc2O)c1-c1ccc(CN2CCOCC2)cc1 [listing 1 of 2 here],scaled lipid accumulation score,[5],0.91 (active)
CCNC(=O)c1noc(-c2cc(C(C)C)c(O)cc2O)c1-c1ccc(CN2CCOCC2)cc1 [listing 2 of 2 here],scaled lipid accumulation score,[2],0.702
same,scaled lipid accumulation score,[3],0.802
same,scaled lipid accumulation score,[4],0.808
same,scaled lipid accumulation score,[6],0.831 and 0.776
CCNC(=O)c1noc(-c2cc(Cl)c(O)cc2O)c1-c1ccc(OC)cc1,scaled lipid accumulation score,[5],0.783
same,scaled lipid accumulation score,[6],0.741
CN(C)[C@@H]1CCc2[nH]c3ccc(NC(=O)c4ccc(F)cc4)cc3c2C1.Cl,scaled lipid accumulation score,[6],1.37 (active)
CN(C)CC(=O)Nc1ccc2[nH]c(=O)c3ccccc3c2c1,scaled lipid accumulation score,[5],≤ 0 and ≤ -0.009
same,scaled lipid accumulation score,[6],0.59 and 0.025
CN(C1CCc2c(c3ccccc3n2CC(=O)O)C1)S(=O)(=O)c1ccc(F)cc1 (centres undefined),scaled lipid accumulation score,[1],0.083
CCCCCCCCCCCCCCCC(O)C(N)CO (racemic) [DL-Dihydrosphingosine],scaled lipid accumulation score,[1],≤ -0.021
NC(=O)c1cnc(N[C@@H]2CCCC[C@@H]2N)nc1Nc1cccc(-n2nccn2)c1,scaled lipid accumulation score,[2],≤ 0
same,scaled lipid accumulation score,[3],0.015
same,scaled lipid accumulation score,[4],0.218
same,scaled lipid accumulation score,[5],0.214
same,scaled lipid accumulation score,[6],0.215 and 0.449
Cc1cc(O)cc(C)c1Cl [Chloroxylenol],scaled lipid accumulation score,[6],≤ 0
C[C@H]1c2cccc(O)c2C(O)=C2C(=O)[C@]3(O)C(O)=C(C(N)=O)C(=O)[C@@H](N(C)C)[C@@H]3[C@@H](O)[C@@H]21 [Doxycycline Hyclate],scaled lipid accumulation score,[5],≤ 0
same,scaled lipid accumulation score,[6],≤ -0.001
CC(C)OC(=O)CCC/C=C\C[C@@H]1[C@@H](/C=C/[C@@H](O)CCc2ccccc2)[C@H](O)C[C@@H]1O [17-phenyl trinor Prostaglandin F2.alpha. isopropyl ester],scaled lipid accumulation score,[1],≤ 0
CC(C)Nc1ncccn1,scaled lipid accumulation score,[6],≤ 0
C(=C\c1ccccc1)/CN1CCN(C(c2ccccc2)c2ccccc2)CC1 [Cinnarazine],scaled lipid accumulation score,library stock concentration: 5.4 mM,0.328
same,scaled lipid accumulation score,[6],0.423
COc1ccc(-c2cc(C(F)F)nn2-c2ccc(S(N)(=O)=O)cc2)cc1F [Deracoxib],scaled lipid accumulation score,library stock concentration: 5 mM,≤ 0
CCCCC/C=C\C/C=C\C/C=C\CCCCC(=O)OC [.gamma.-Linolenic Acid methyl ester],scaled lipid accumulation score,[1],≤ 0
O=C(O)CCCCCC[C@@H]1[C@@H](CC[C@@H](O)CCc2cccc(C(F)(F)F)c2)[C@H](O)C[C@@H]1O,scaled lipid accumulation score,[1],≤ 0
"CCCCC(C)(C)[C@H](O)/C=C/[C@H]1[C@H](O)CC(=O)[C@@H]1CC(=O)CCCCC(=O)O [16,16-dimethyl-6-keto Prostaglandin E1]",scaled lipid accumulation score,[1],≤ 0
CC[C@]1(O)C[C@@H]2CN(CCc3c([nH]c4ccccc34)[C@@](C(=O)OC)(c3cc4c(cc3OC)N(C=O)[C@H]3[C@@](O)(C(=O)OC)[C@H](OC(C)=O)[C@]5(CC)C=CCN6CC[C@]43[C@@H]65)C2)C1.O=S(=O)(O)O,scaled lipid accumulation score,[6],1.47 (active)
CC[C@]1(O)C[C@H]2CN(CCc3c([nH]c4ccccc34)[C@@](C(=O)OC)(c3cc4c(cc3OC)N(C=O)[C@H]3[C@@](O)(C(=O)OC)[C@H](OC(C)=O)[C@]5(CC)C=CCN6CC[C@]43[C@@H]65)C2)C1 [Vincristine],scaled lipid accumulation score,[5],0.004
same,scaled lipid accumulation score,[6],0.512
CCC1(O)CC2CN(CCc3c([nH]c4ccccc34)[C@@](C(=O)OC)(c3cc4c(cc3OC)N(C=O)C3[C@]45CCN4CC=C[C@@](CC)([C@@H](OC(C)=O)[C@]3(O)C(=O)OC)[C@H]45)C2)C1.O=S(=O)(O)O (some centres undefined) [Vincristine sulfate],scaled lipid accumulation score,[6],0.897 (active)
CC[C@]1(O)C[C@H]2CN(CCc3c([nH]c4ccccc34)[C@@](C(=O)OC)(c3cc4c(cc3OC)N(C=O)[C@H]3[C@@](O)(C(=O)OC)[C@H](OC(C)=O)[C@]5(CC)C=CCN6CC[C@]43[C@@H]65)C2)C1.O=S(=O)(O)O [Vincristine sulfate],scaled lipid accumulation score,[6],1.36 (active)
